Rows were chosen to be rich in hits. Some 0.52% of all compounds tested hit in one or more screens of this group.
S aureus helic: S. aureus DNA helicase inhibition | actives 0.05% (n = 120,000) | inhibition, % (no concentration beside the values) | AID 485395 | purified S. aureus helicase, fluorescence unwinding assay; in the data active means inhibition above about 25%, passing the limit was not always enough;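 further: 0% = mean of negative control wells and 100% = mean of positive control wells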
Sa growth inh: inhibitors of Staphylococcus aureus growth at 42 °C. AID 720641. relative growth, % (test concentration not listed). actives 0.53% (n = 170,000). S. aureus RN4220 growth, OD600, 20 h; hits give low values;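 active means relative growth at most 50% at the other temperature and 20+ points below 30 °C, or under 10% at both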
An asterisk follows results filed as active; . = no result shown.

SMILES	S aureus helic	Sa growth inh
O=C1NC(=O)/C(=C\c2cccc(C(F)(F)F)c2)S1	-31	7.3*
CCn1c2ccccc2c2cc(C#N)ccc21	25	44*
Cc1cc(Br)ccc1NC(=O)c1ccccn1	6	106
Cc1ccc(-c2nc3cccc(C)n3c2Nc2ccc3c(c2)OCO3)o1	.	2.2*
CCn1cnc2cc(NCc3cccc(OC)c3)ccc21	40	83
Cc1ccc2[nH]c(-c3ccccc3)c(CN3CCCC(C)C3)c(=O)c2c1 (stereo not given)	-7	94
CC(C)=C=CCC(C)O (stereo not given)	9	104
CC(=O)OC(CC(=O)O)Cc1nc2ccccc2s1 (stereo not given)	-3	80
CC(C)C(=O)N(C)Cc1cc2ccccc2[nH]c1=O	-1	92
COc1cccc(C(c2cc3c(cc2O)OCO3)N2CCCC2)c1O (stereo not given)	1	1.2*
NC(=O)c1c(NC(=O)C2=COCCO2)sc2c1CCCC2	22	.
O=c1cc(-c2ccccc2)[nH]n1-c1nc2ccccc2[nH]1	17	7.5*
Oc1c(C(c2cccs2)N2CCCCC2)ccc2cccnc12 (stereo not given)	10	8.1*
Clc1ccc(OCCn2ccnc2)c(Br)c1	9	3.1*
Cc1ccc(N2C(=O)c3ccccc3C2=O)cc1	4	101
O=C(O)c1ccccc1C(=O)N1CCCN(c2ncccc2C(F)(F)F)CC1	.	108
O=C(Nc1ccccc1)Nc1ccc2snnc2c1	13	14
Cc1cc(C)c(C#N)c(SCC(O)CS(=O)Cc2ccccc2)n1 (stereo not given)	-18	102
COC(=O)c1cc(CSc2nc3ccccc3[nH]2)ccc1O	-4	88
Cn1c(N)c(C(=O)CN2C(=O)c3ccccc3S2(=O)=O)c(=O)n(C)c1=O	-15	109
CC(C)OC(=O)c1ccc2[nH]c3c(c2c1)CCCC3	10	34*
CCCCn1c(O)c(N=NC(=O)c2ccccc2)c2ccccc21	7	3.7*
CCn1c2ccccc2c2cc(N=C=S)ccc21	4	128
O=S(=O)(c1ccc2ccccc2c1)N1CCN(Cn2[nH]c(-c3cccs3)nc2=S)CC1	21	42
O=C(Nc1cccc(F)c1)NC1CCCC1	6	84
SMILES	S aureus helic	Sa growth inh
Cc1nc2c(C(=O)NCCc3ccccc3)c[nH]n2c(=O)c1Cc1ccccc1F	.	0.7*
Sc1nc2c(Cl)c(Cl)c(Cl)cc2o1	22	-0.8*
CCOC(=O)c1ccoc1COC(=O)c1ccc(C)c(C)c1	17	124
FC(F)(F)c1ccc(N2CCCC2)nc1	5	102
CCOc1nnc(NS(=O)(=O)c2ccc(N=Cc3ccccc3O)cc2)s1	13	7.8*
C=CCn1c(SC(C#N)Cc2ccc(C)cc2)nnc1C1COc2ccccc2O1 (stereo not given)	8	104
CCN1C(C(=O)c2ccccc2)=C(OC(=O)c2ccco2)c2ccccc2S1(=O)=O	12	6.2*
Cc1ccc2oc(-c3ccccc3)cc(=NCCO)c2c1	44*	103
C/C(=N\OC(=O)c1ccc(C(F)(F)F)cc1)c1cc[nH]c1	13	91
CN(C)c1ccc(/C=C2\SC(=O)NC2=O)cc1	-22	.
NNC(=O)COc1ccccc1	.	105
CC(C)(O)C1Cc2cc(/C=C/C(=O)O)c(O)cc2O1 (stereo not given)	6	65
CCS(=O)(=O)c1ncc(Cl)c(C(=O)Nc2c(C(=O)Nc3cccc(C)c3)oc3ccccc23)n1	.	116
CCc1ccc[n+](OC(=O)N(CC)CC)c1	15	0.1*
CCCCN1COc2c(cc(Cl)c3cccnc23)C1	8	1.0*
CC[C@H]1OC(=O)[C@H](C)[C@@H](O[C@H]2C[C@@](C)(OC)[C@@H](O)[C@H](C)O2)[C@H](C)[C@@H](O[C@@H]2O[C@H](C)C[C@H](N(C)C)[C@H]2O)C(C)(O)C[C@@H](C)CN(C)[C@H](C)[C@@H](O)[C@]1(C)O (stereo not given in full)	.	-0.4*
CC(=O)N1CCN(C(=O)Nc2c[nH]c3ccccc23)CC1	10	6.1*
CC1(C)SC(c2ccc(C3NC(C(=O)O)C(C)(C)S3)cc2)NC1C(=O)O (stereo not given)	18	92
NC(=O)N/N=C/c1ccc(-c2ccc(SC(F)F)cc2)o1	-4	101
CC1=NN(c2cccc(SC(F)F)c2)C(=O)C1	7	57
CCOC(=O)c1c(C)[nH]c(C)c1C(=O)COC(=O)CSc1nnc(-c2ccco2)n1CC	13	69
O=c1oc2cc(Cl)c(O)c(Cl)c2s1	30	60
CCc1nnc(NC(=O)c2ccc(S(=O)(=O)N3CC(C)CC(C)C3)cc2)o1 (stereo not given)	6	9.0*
CCN(CC)c1ccc2c(N3CCCCC3)cc(=O)oc2c1	-10	2.1*
Cc1ccc2c(Cl)cc(Cl)c(OCC(=O)NCc3ccco3)c2n1	-2	-1.6*
SMILES	S aureus helic	Sa growth inh
O=S(=O)(Nc1ccccc1Cl)c1ccc2[nH]c(=S)oc2c1	16	83
C/C(=N\O)c1cc(-c2ccccc2)no1	.	-0.7*
CN(CC(=O)N1CCN(c2ccccc2)CC1)S(=O)(=O)c1cc2c(cc1Cl)NC(=O)CO2	10	112
CCCn1c(NC(=O)CCC2CCCC2)nc2ccccc21	20	147
C/C=C\C1=C(C(=O)O)N2C(=O)C(NC(=O)C(N)c3ccc(O)cc3)C2SC1 (stereo not given)	.	1.2*
CO/N=C(\C(=O)N[C@@H]1C(=O)N2C(C(=O)[O-])=C(C[N+]3(C)CCCC3)CS[C@H]12)c1csc(N)n1	.	-0.5*
CCN1/C(=C/c2sc3ccccc3[n+]2CCO)Sc2ccccc21	44*	28
COC(=O)c1sc(S(C)(=O)=O)c(C#N)c1-c1cccs1	-38	0.2*
O=C(NCC(c1ccc2c(c1)OCO2)N1CCN(c2ccccc2)CC1)c1ccc(F)c(F)c1 (stereo not given)	.	127
N/C(Cn1ccccc1=O)=N\O	-14	82
O=C(Nc1ccccc1)Nc1cccc2ccccc12	8	99
COc1ccc(CN2CCN(c3ccc(F)cc3)CC2)c2ccccc12	2	135
O=C(Cn1ncc2c([nH]c3ccccc32)c1=O)NCCC1=CCCCC1	7	99
C1=C(CCNc2nn3nnnc3c3ccccc23)CCCC1	-3	115
OC(c1ccccc1)c1ccc2c(c1)c1c3n2CCNC3CCC1 (stereo not given)	-2	87
O=c1oc2ccccc2c(O)c1Cc1cc(Cl)c2cccnc2c1O	-15	128
C=CCN(CC=C)S(=O)(=O)c1ccc(C(=O)Nc2nnc(-c3ccc(OC)cc3)o2)cc1	18	89
Cc1ccc(C)c(OCc2nnc(SC/C(O)=C(\C#N)c3nc4ccccc4[nH]3)o2)c1	-12	85
CC(=O)N1C(c2ccccc2)SC(C)(C)C1C(=O)O (stereo not given)	.	91
O=c1cc(Nc2ccc3c(c2)OCO3)[nH]c(=O)n1Cc1ccc(F)cc1	6	69
CC(C)(C)c1cc(C(c2ccccn2)N2CCCC2)cc(C(C)(C)C)c1O (stereo not given)	13	104
CCc1ccc(S(=O)(=O)/N=C2/C=C(Nc3ccccc3)C(=O)c3ccccc32)cc1	9	83

From PubChem BioAssay
